Assay outcomes: PubChem, National Center for Advancing Translational Sciences (NCATS)
The entries come from a sample that favours hits as a whole.
a7 integrin act – activators of alpha7 integrin expression for muscular dystrophy; 0.064% of 350,000 active; alpha7betagal myoblasts, beta-gal FDG fluorescence, 48 h; AID 624291; Potency, µM (doses to about 38.3 µM), for inactives: at the highest dose activation, actives largely listed as activators;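 further: potency means the concentration at half of the fitted maximal effect; 100% = response of the positive control SU9516; nearly all actives have a fitted effect of over 60% in size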
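Alpha7betagal+/- myoblasts (passage 13) were plated 16-24 hr, then exposed to compounds (1:260 dilution of DMSO stock) for 48 hours at 37C. After MPER lysis, β-galactosidase reporter activity was read as FDG fluorescence (ex 480/em 540) after 30 minutes.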
ERG-DNA inh – blocks human ERG Ets domain binding to DNA. P11308. fluorescence polarization, His-ERG Ets domain / labelled DNA. Potency, µM (doses to about 76.9 µM), for inactives: top-dose FP activity, negative = inhibition, most hits filed as inhibitors. 0.028% of 370,000 active; active means well fitted inhibition curve with a large enough effect in the polarisation, with a control signal flat; inconclusive means small, poorly fitted or top-dose-only effect, or effect the other way, or a change in a side signal; inactive means no such curve, though single readings can be large or run the other way; the % refers to the polarisation;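 further: polarization taken with two DNA probes labelled with fluorescein and Texas red; potency means the concentration at half of the fitted maximal effect; % of control where 0% means no effect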
Target sequence (P11308 whole entry, looked up, the tested form may be a part): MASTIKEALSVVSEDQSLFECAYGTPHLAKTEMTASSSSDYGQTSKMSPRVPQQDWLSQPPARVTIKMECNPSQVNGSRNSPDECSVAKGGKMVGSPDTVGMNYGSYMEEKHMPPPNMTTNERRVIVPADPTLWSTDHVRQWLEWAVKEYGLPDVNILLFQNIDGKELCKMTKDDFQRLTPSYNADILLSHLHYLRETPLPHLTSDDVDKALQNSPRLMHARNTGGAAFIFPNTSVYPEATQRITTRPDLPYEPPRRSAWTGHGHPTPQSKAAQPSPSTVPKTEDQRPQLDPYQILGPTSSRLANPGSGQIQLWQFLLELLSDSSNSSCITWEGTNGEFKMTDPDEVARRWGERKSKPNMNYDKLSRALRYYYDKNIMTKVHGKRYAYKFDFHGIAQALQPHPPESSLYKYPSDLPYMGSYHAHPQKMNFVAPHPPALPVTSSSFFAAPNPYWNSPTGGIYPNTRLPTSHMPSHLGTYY
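His-tagged ERG Ets domain (1 uM in the protein solution; 300mM KCl, 50mM Tris-HCl, 1mM EDTA, 1mM DTT, pH 7.5) received compound, then a probe mix of 5 nM fluorescein-DNA and 100nM Texas-615-DNA. Fluorescence polarization was read for both dyes.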
Gal4-VP16 FLuc – counter-screen for ROR gamma inhibitors: Gal4-VP16 reporter. 3.5% of 310,000 active. Potency, µM (titrated, usually from 53.6 µM), without a hit: top-dose activity, negative = inhibition, most hits filed as inhibitors. AID 2546. Drosophila S2 Gal4-VP16 UAS-luciferase, luminescence, 20 h;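 further: Gal4-VP16 expression switched on by copper sulfate through the metallothionein promoter; potency means the concentration at half of the fitted maximal effect; on the % scale 0 is the no-effect control and ±100 the full control effect; nearly all actives have a fitted effect of over 50% in size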
Giardia killer – Giardia lamblia killing; Giardia lamblia trophozoite viability; activity change, % at 7.66 µM, hits read low; 0.15% of 340,000 active; AID 540267; in the data active means activity change below about -80%; inconclusive means between about -30% and that limit;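 further: parasites exposed to compound for two days anaerobically before the ATP read; on the % scale 0 is the no-effect control and ±100 the full control effect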
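Killing of trophozoites was scored by loss of ATP luminescence after a 48 hrs anaerobic exposure to compounds at 37 deg C, using 100 cells per well.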
RORgamma inh – inhibitors of mouse ROR gamma transcriptional activity; P51450; Drosophila S2 Gal4-RORgamma UAS-luciferase reporter, 20 h; Potency, µM (series often up to 53.6 µM), for the others: at the highest dose activity change, negative = inhibition, most hits filed as inhibitors; 5.4% of 310,000 active; further: potency means the concentration at half of the fitted maximal effect; on the % scale 0 is the no-effect control and ±100 the full control effect; nearly all actives have a fitted effect of over 60% in size
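A Gal4/UAS one-hybrid system in insect cells: metallothionein-promoter Gal4–ROR gamma fusion plus Photinus luciferase reporter. Copper sulfate 700 uM final, 20 hr ambient incubation, luminescent detection after 10 min with reagent.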
Active calls of the source: *; ? = inconclusive; / = no result given; [ ] = dose if it differs, or a comment. Unless noted, the call rests on the fitted dose curve; in most records, active means well fitted curve in the direction sought with a large enough effect; inconclusive means small, poorly fitted or top-dose-only effect, or another doubt; inactive means no such curve, though single readings can be large; an effect the other way counts as inactive or inconclusive.

SMILES	a7 integrin act	ERG-DNA inh	Gal4-VP16 FLuc	Giardia killer	RORgamma inh
Cc1nc(-c2ccc(C(F)(F)F)cc2)sc1C(=O)NN	-22.1%	-24.9%	3.55µM*	10.2	4.47µM*
O=C(NNc1nc2c(F)cccc2s1)c1ccccc1	-28.9%	-4.6%	?	-12.1	?
c1ccc2oc(SCc3cn4ccccc4n3)nc2c1	17.5%	/	15.8µM*	9.6	8.91µM*
CCc1cccc(CC)c1-n1c(-c2cccnc2)n[nH]c1=S	10.5%	?	15.8µM*	-10.1	3.55µM*
COc1ccc(CN(C(=O)Nc2cccc(Cl)c2)c2ccccn2)cc1OC	/	0.9%	/	/	/
C[C@H]1COC(=O)[C@H]2CCCN2C(=O)[C@@H](C)COC(=O)[C@H](Cc2ccccc2)NC1=O	/	/	7.0%[10 µM]	/	2.7%[10 µM]
Cc1c(Cl)cccc1NC(=S)N1CCCN(Cc2ccc(F)cc2)C1	0.0%	5.3%	?	6.3	15.8µM*
CCOC(=O)c1ccc(NC(=S)NN)cc1	16.9%	-11.7%	?	-1.5	10µM*
CCOCN(C(=O)Cn1cnc2ccccc21)c1c(C)cccc1CC	9.0%	1.6%	1.9%	-7.9	-26.8%
CC(C)CNC(=O)c1cccc(Cn2cc(Cl)cn2)c1	-0.7%	7.0%	13.7%	-6.7	26.5%
O=C(NCc1ccccc1Cl)c1cnc2sc(N3CCOCC3)nn2c1=O	/	6.5%	/	/	/
CC1CCN(c2ccccc2NC(=S)NC(=O)c2ccc(-c3cccc([N+](=O)[O-])c3)o2)CC1	3.9%	-8.9%	-3.0%	-4.4	1µM*
CCOc1ccccc1-c1nnc(SCC(=O)NC2CC3CCC2C3)n1CC (stereo not drawn)	-8.5%	-6.1%	-1.6%	-6.1	?
Cc1cc(C)c(C(=O)Nc2ccc3c(c2)OCCO3)c(C)c1	0.0%	/	/	/	/
CC(C)C[C@@H](CC(=O)N[C@H](CC(=O)N[C@@H]1CCNC[C@H]1C(=O)N[C@H](CC(=O)N[C@@H](CCC(=O)O)CC(=O)O)CC(C)C)C(C)C)NC(=O)[C@@H]1CNCC[C@H]1N	/	/	3.8%	/	-14.7%
CCc1ccccc1NC(=S)NCC1CCN(c2ccc(OC)cc2)C1 (stereo not drawn)	-25.9%	9.3%	10µM*	-12.0	2.51µM*
CCCC(=O)Nc1ccc(-c2nc3cc(C)c(C)cc3o2)cc1	-28.4%	-4.1%	?	-18.0	1.26µM*
O=c1c2cc3c(cc2[nH]c(=S)n1C1CCN(Cc2ccccc2)CC1)OCO3	22.0%	-18.5%	3.55µM*	-12.3	5.01µM*
COc1ccc(/C=C2\SC(=S)N(CCCC(=O)Nc3cc(C)on3)C2=O)cc1OC	12.7%	19.8%	5.01µM*	8.6	2µM*
COC(=O)C1=NN(C(=O)c2ccc(Cl)cc2)C(O)(c2ccccc2)C1 (stereo not drawn)	18.8%	/	?	-6.8	?
CCCc1[nH]n(-c2nc3ccccc3s2)c(=O)c1C=NCCCOC	-9.8%	-5.2%	-4.5%	-14.3	?
c1ccc2oc(-c3ccc(Nc4nc(N5CCOCC5)nc(N5CCOCC5)n4)cc3)nc2c1	-15.6%	-2.4%	/	-9.5	/
CCOc1ccccc1N(C)C(=O)c1sc2nc3n(c(=O)c2c1C)CCCC3	/	-2.6%	/	/	/
C=CC[n+]1c(/C=C2\C=Cc3cc(C)ccc3N2CC)ccc2ccccc21	-75.1%	121.0%	3.16µM*	-10.3	?
O=C(NC(=S)Nc1nc2c(s1)CCCC2)c1ccc(C(=O)c2ccccc2)cc1	32.7%	-22.4%	?	-19.0	?
SMILES	a7 integrin act	ERG-DNA inh	Gal4-VP16 FLuc	Giardia killer	RORgamma inh
CCCCc1nc2cc(C(=O)NCc3cn(C)nc3C)ccc2o1	-37.6%	0.2%	0.0631µM*	-18.8	1µM*
CCOc1cc(/C=N/Nc2nnc(C)n2N)ccc1O	-46.4%	-0.6%	?	-9.3	?
CC1CN(C(=S)Nc2ccc(SC(F)F)cc2)CC(C)O1 (stereo not drawn)	8.4%	0.4%	-8.4%	-4.4	11.2µM*
O=C1[C@H]2[C@H]3[C@H](O)[C@H](O)C/C(=N/OC[C@@H](O)COCc4ccco4)[C@H]3CC[C@@H]2C(=O)N1Cc1ccccc1	/	/	0.4%[10 µM]	/	-0.2%[10 µM]
Cc1ccc(-c2ccc(/C=C3\C(=O)ON=C3c3ccccc3)o2)c([N+](=O)[O-])c1	18.3%	4.1%	15.8µM*	0.2	?
Cc1ccc(-c2nnc3ccc(SCC(=O)OCc4ccccc4)nn23)cc1	/	/	/	-16.1	/
CCCCC(=O)Nc1nnc(C2=COCCO2)o1	-13.3%	35.7%	0.4%	2.9	12.6µM*
